# Only some compounds are listed: those with a hit (about 8% of all), similar ones and a draw of the others.
# SW480 rereplic: induces DNA re-replication in SW480 colon adenocarcinoma cells; SW480 DNA re-replication, Hoechst DNA content imaging, 48 h; Potency, µM (top dose mostly 46.1 µM), for the others: top-dose re-replication activation, usual class: activators; hit rate 1.8% among 340,000; also: % of control where 0% means no effect; nearly all actives have a fitted effect of over 55% in size
#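 Hoechst fluorescence of nuclei (405 nm excitation, 500-530 nm emission) measured by plate-scanning imager after 48 hr compound exposure at 37 C; re-replication scored as increased number of nuclei with elevated intensity.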
# KB-V1 MDR tox: KB-V1 MDR subline cytotoxicity; KB-V1 MDR cells viability, CellTiter-Glo, 72 h; hit rate 3.4% among 400,000; Potency, µM (highest dose often 46.1 µM), actives largely listed as cytotoxic; also: % is scaled to controls: 0 for no effect and ±100 for the full control effect; nearly all actives have a fitted effect of over 60% in size
#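 Cytotoxicity via CellTiter-Glo luminescence after 72 h compound exposure at 37 degrees C. Cells: drug-selected KB-V1 line, DMEM phenol-red free plus 10% FBS. Compounds tested at multiple concentrations; normalized data fitted to concentration-effect curves.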
# KB-3-1 cytotox: KB-3-1 parental cell cytotoxicity | KB-3-1 viability, CellTiter-Glo ATP luminescence, 72 h | Potency, µM (series often up to 46.1 µM), hits mostly cytotoxic | hit rate 1.4% among 400,000 | AID 1347075; also: % is scaled to controls: 0 for no effect and ±100 for the full control effect; nearly all actives have a fitted effect of over 60% in size
#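 Cytotoxicity in the drug-sensitive parental line KB-3-1 was scored as loss of CellTiter-Glo luminescence following 72 h incubation with compound. Values come from curve fitting of normalized concentration-response data.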
# HT1080 IDH1KD tx: toxicity to HT-1080 IDH1 knockdown cells (counter line). HT-1080 IDH1 knockdown viability, ATP luminescence, 48 h. Potency, µM (top dose mostly 46.1 µM), without a hit: top-dose activity, negative = toxicity, most hits filed as cytotoxic. hit rate 2% among 360,000;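 also: 0% = DMSO wells and -100% = cell-free medium wells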
#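 Using the IDH1-knockdown HT-1080 line run in the same batch and compound series as the NT line, viability after 48 h at 37 °C was determined by CellTiter-Glo luminescence and expressed as % activity.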
# HT1080NT lethal: kills 2HG-producing HT-1080-NT fibrosarcoma cells | HT-1080-NT fibrosarcoma viability, CellTiter-Glo ATP luminescence, 48 h | Potency, µM (highest dose often 46.1 µM), inactives show at the highest dose activity, negative = less viability, hits mostly cytotoxic | hit rate 1.6% among 360,000;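 also: NT is the 2HG producing partner of a matched IDH1 knockdown line; 0% = DMSO-treated cells and -100% = media-only wells without cells; nearly all actives have a fitted effect of over 55% in size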
#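 Read-out is CellTiter-Glo luminescence after 10 minutes at room temperature, following 48 hours' compound treatment of HT-1080-NT cells (750 cells/well, RPMI, 5% FBS, 37 degrees C).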
# MCF10A rerep: inducers of DNA re-replication in MCF 10A breast cells. MCF 10A DNA re-replication, Hoechst nuclear intensity, 48 h. hit rate 2.9% among 350,000. AID 624296. Potency, µM (series often up to 46.1 µM), without a hit: at the highest dose activity, positive = re-replication, usual class: activators; also: % of control where 0% means no effect; nearly all actives have a fitted effect of over 50% in size
# Starred values were filed as active, the others as inactive; i = inactive; ? = inconclusive; . = no result shown; [ ] = dose if it differs, or a comment. Calls follow the shape of the dose curve; as a rule, active = well fitted curve in the direction sought with a large enough effect; inconclusive = small, poorly fitted or top-dose-only effect, or another doubt; inactive = no such curve, though single readings can be large; an effect the other way counts as inactive or inconclusive. Potency is read from the fitted curve at half-maximal effect.
SMILES,SW480 rereplic,KB-V1 MDR tox,KB-3-1 cytotox,HT1080 IDH1KD tx,HT1080NT lethal,MCF10A rerep
Cc1cccc(-c2nc(CN3CCCC(C(=O)NC4CCCCCC4)C3)c(C)o2)c1 (stereo unspecified),?,21µM*,i,?,20µM*,?
CCCCNC(=O)CN1CCN(Cc2ccc3cc(OC)ccc3c2)CC1,29%,i,?,-13%,-5%,0%
CCOC(=O)c1cc(-c2ccc3c(c2)OCCO3)nc2c1c(C)nn2CCC#N,?,i,i,-3%,-9%,12µM*
CCCCCn1c(=NC(C)=O)c(C#N)cc2c(=O)n3ccccc3nc21,?,i,i,10%,20%,?
COc1ccc(-c2ccc3c(c2)C2CC3CCN2)cc1 (stereo unspecified),27%,i,i,1%,3%,21µM*
Cc1nc2c(o1)C(=O)c1ccccc1C2=Nc1ccccc1,4.1µM*,3.3µM*,4.6µM*,2.9µM*,5.8µM*,6.5µM*
Cc1cc(=O)n2[nH]c(N)c(N=Nc3ccccc3F)c2n1,-4%,?,21µM*,?,?,?
Cn1c(Cn2nnc3ccccc32)nnc1SCC(=O)N1c2ccccc2Sc2ccccc21,4%,16µM*,i,?,?,?
CCCC(c1nnnn1CCOC)N1CCN(C(=O)c2ccco2)CC1 (stereo unspecified),-4%,i,i,14%,11%,1%
Cc1c(Cl)cccc1NC(=O)C(C)n1nnc2sc3c(c2c1=O)CCCC3 (stereo unspecified),.,i,i,.,.,.
Cc1ccccc1Cn1c(-c2cccs2)nc2ccccc21,.,i,i,.,.,.
CCOC(=O)c1c(CSc2ccc(CC)cc2)oc2ccc(O)c(CN(C)C)c12,18µM*,?,?,21µM*,?,?
Cc1ccc(-c2nc3cc(NS(=O)(=O)c4ccc(C)cc4)ccc3o2)cc1,?,i,i,?,?,?
OC(c1ccccc1)(c1ccccc1)C1CCN(CCCOc2cccc(OC(F)(F)F)c2)CC1,.,i,?,16µM*,18µM*,.
CCOC(=O)C1CCN(C(=O)c2ccccc2)C(CC)C1=O (stereo unspecified),-5%,21µM*,i,-2%,0%,3%
COc1cc(-c2nc3cnccn3c2Nc2c(C)cccc2C)ccc1O,23µM*,i,i,5%,-21%,16µM*
NC(=O)c1c(N)sc(=S)n1CC1CCCO1 (stereo unspecified),-16%,i,i,2%,0%,1%
CN(C)C(=O)CNc1ccn2nc(-c3cccc(OCCN4CCOCC4)c3)cc2n1,.,i,i,14%,-1%,.
O=C(C1=C(c2ccccc2)C(=O)c2ccccc2C1=O)c1ccccc1,7.3µM*,?,?,15µM*,?,5.2µM*
COc1ccc(CN(Cc2ccccn2)C(=O)CN2C(=O)C(C)Oc3ccccc32)cc1 (stereo unspecified),14%,2.1µM*,i,10%,6%,28%
CCCCn1c(=O)c(CCC(=O)OCC(=O)Nc2cc(Cl)ccc2OC)nc2ccccc21,-3%,i,i,9%,3%,-4%
Cn1c(=O)c2c(nc(NCCc3ccccc3)n2CC(=O)NCCc2ccccc2)n(C)c1=O,-9%,i,i,18%,22%,?
CC(C)(C)n1nc2c(c1NC(=O)c1cc(Cl)ccc1[N+](=O)[O-])CS(=O)(=O)C2,-16%,i,i,0%,6%,-5%
Cc1ccc(-n2c(C)n[nH]c2=S)cc1,4%,?,i,-1%,21%,1%
Cc1ccc(N2CC(C(=O)Nc3nnc(SCC(=O)Nc4cc(C)on4)s3)CC2=O)cc1 (stereo unspecified),-14%,i,i,0%,5%,-2%
SMILES,SW480 rereplic,KB-V1 MDR tox,KB-3-1 cytotox,HT1080 IDH1KD tx,HT1080NT lethal,MCF10A rerep
O=C(N/N=C/c1ccccc1F)c1ccc(COc2ccccc2Cl)o1,-2%,18µM*,i,-1%,-3%,?
COc1ccccc1-c1cc(C(F)(F)F)nc(S(=O)(=O)CCCC(=O)Nc2cc(OC)c(OC)c(OC)c2)n1,.,?,i,.,.,.
COc1cc(S(=O)(=O)N(Cc2ccco2)C2CCCC2)ccc1-n1cnnn1,0%,i,i,9%,-1%,10%
Cc1ccnc(N/N=C/c2ccco2)n1,16µM*,i,i,-6%,-6%,2.9µM*
CN1C(=O)N(C)C2CC1N(C)C(=O)N2C,10%,i,i,0%,-3%,0%
Cc1ccc(C)c(COC(=O)c2cccc(S(=O)(=O)N3CCCC3)c2)c1,22%,?,i,-10%,-5%,17%
CCn1c(=O)c(C(=O)NNC(=O)c2ccccc2F)c(O)c2ccccc21,?,10µM*,15µM*,-25%,?,?
CCN1CCN(S(=O)(=O)c2ccc(S(=O)(=O)N(CC)Cc3ccccc3)cc2)CC1,12µM*,?,i,-1%,6%,1.8µM*
O=C(Nc1cccc(C(F)(F)F)c1)C1CCCN(S(=O)(=O)c2cccc3nsnc23)C1 (stereo unspecified),.,i,i,.,.,.
O=C(Nc1ccc(Oc2ccccc2)nc1)C1CCCCN1Cc1ccco1 (stereo unspecified),2.9µM*,?,i,?,?,1.8µM*
CC(=O)N1CCN(c2ccc(NC(=O)c3ccccc3)cc2)CC1,0%[9.22 µM],i,i,17%,3%,1%
CCC1C(=O)N=C(SCC(=O)Nc2ccc(Br)cn2)NC1=O (stereo unspecified),-106%,?,i,-3%,-21%,-2%
CC(=O)N(CCC(c1ccco1)C(C)C)Cc1ccc(Cl)cc1 (stereo unspecified),-3%,?,i,-14%,-10%,4.1µM*
Cc1ccc(S(=O)(=O)NCC(=O)N(c2ccccc2)C(C(=O)NCc2ccccc2)c2ccco2)cc1 (stereo unspecified),19%,2.3µM*,i,-4%,-2%,24%
Cc1ccccc1S(=O)(=O)Cc1ccc(C(=O)NC(C)c2ccc3c(c2)OCCO3)o1 (stereo unspecified),-1%,i,i,1%,18%,2%
Cc1nc(SCC(=O)N2CCN(c3ccccc3)CC2)c2oc3ccccc3c2n1,-6%,21µM*,i,3%[9.24 µM],-20%,?
COc1cc(/C=C/C(O)=C/C(=O)/C=C/c2ccc(O)cc2)ccc1O,?,i,?,?,?,18µM*
CCCCNC(=O)C1(C)CCN1C(=O)CSc1ccccc1 (stereo unspecified),.,i,i,5%,26%,.

# High-throughput results from PubChem.
